For some of these results: Potency and affinity values are given separately. Activity calls are given as the source filed them.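 The calls were made as follows, unless noted: active = hit in primary screen, with calcium signal over 5 SD above buffer well mean in both duplicates; inactive = the rest.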
Columns and labels:
[1] = test system: TRPC4 beta (transient receptor potential cation channel C4), mouse; assay: activators of mouse TRPC4 channel, confirmation, cell-based, Fluo4 calcium, HEK293 TRPC4beta/mu-opioid, duplicates, 10 µM (AID 2426;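 active = fluorescence ratio normalized to control raised more than 50% in primary screen plus both repeat runs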;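 as to activation: percent rise of integrated ratio over buffer wells lacking compound which define 0%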); details: Fluo4 calcium fluorescence, at 10 µM; hits give high values
[2] = test system: transient receptor potential cation channel C4 beta (TRPC4), mouse; assay: activators of mouse TRPC4 channel, confirmation, cell-based, second round, Fluo4, HEK293 TRPC4beta/mu-opioid, 1 µM (AID 2461;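 active = primary screen active and over 50% activation in each of two duplicate runs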); details: Fluo4 calcium fluorescence, at 1 µM; hits give high values
[3] = test system: TRPC4 (transient receptor potential cation channel C4 beta), mouse; assay: positive allosteric modulators of mouse TRPC4, confirmation, cell-based, second round, Fluo-4, HEK293 TRPC4beta/mu-opioid, 1 µM (AID 2554;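 active = primary screen hit whose fluorescence ratio, in both repeats, exceeds the weak agonist control mean by 3 SD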); details: DAMGO EC20, Fluo-4 calcium flux, at 1 µM; hits give high values
[4] = test system: TRPC4 beta (transient receptor potential cation channel C4), mouse; assay: positive allosteric modulators of mouse TRPC4, confirmation, cell-based, Fluo-4, HEK293 TRPC4beta/mu-opioid (AID 2555;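 active = primary screen hit whose calcium fluorescence ratio, in both repeats, exceeds the weak agonist control mean by 3 SD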); details: DAMGO EC20, Fluo-4 calcium flux, at 10 µM; hits give high values
[5] = biological target: Short transient receptor potential channel 4 (Mus musculus) (UniProt Q9QUQ5); assay: inhibitors of mouse TRPC4 channel, confirmation, cell-based, Fluo4, HEK293 TRPC4beta/mu-opioid (AID 2636;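 active = calcium signal cut by more than 3 SD below the full-agonist control yet still positive, in both repeats and the earlier primary screen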); details: DAMGO, Fluo4 calcium flux, at 10 µM; hits give high values
Short transient receptor potential channel 4 (Mus musculus), sequence (Q9QUQ5 whole entry, looked up): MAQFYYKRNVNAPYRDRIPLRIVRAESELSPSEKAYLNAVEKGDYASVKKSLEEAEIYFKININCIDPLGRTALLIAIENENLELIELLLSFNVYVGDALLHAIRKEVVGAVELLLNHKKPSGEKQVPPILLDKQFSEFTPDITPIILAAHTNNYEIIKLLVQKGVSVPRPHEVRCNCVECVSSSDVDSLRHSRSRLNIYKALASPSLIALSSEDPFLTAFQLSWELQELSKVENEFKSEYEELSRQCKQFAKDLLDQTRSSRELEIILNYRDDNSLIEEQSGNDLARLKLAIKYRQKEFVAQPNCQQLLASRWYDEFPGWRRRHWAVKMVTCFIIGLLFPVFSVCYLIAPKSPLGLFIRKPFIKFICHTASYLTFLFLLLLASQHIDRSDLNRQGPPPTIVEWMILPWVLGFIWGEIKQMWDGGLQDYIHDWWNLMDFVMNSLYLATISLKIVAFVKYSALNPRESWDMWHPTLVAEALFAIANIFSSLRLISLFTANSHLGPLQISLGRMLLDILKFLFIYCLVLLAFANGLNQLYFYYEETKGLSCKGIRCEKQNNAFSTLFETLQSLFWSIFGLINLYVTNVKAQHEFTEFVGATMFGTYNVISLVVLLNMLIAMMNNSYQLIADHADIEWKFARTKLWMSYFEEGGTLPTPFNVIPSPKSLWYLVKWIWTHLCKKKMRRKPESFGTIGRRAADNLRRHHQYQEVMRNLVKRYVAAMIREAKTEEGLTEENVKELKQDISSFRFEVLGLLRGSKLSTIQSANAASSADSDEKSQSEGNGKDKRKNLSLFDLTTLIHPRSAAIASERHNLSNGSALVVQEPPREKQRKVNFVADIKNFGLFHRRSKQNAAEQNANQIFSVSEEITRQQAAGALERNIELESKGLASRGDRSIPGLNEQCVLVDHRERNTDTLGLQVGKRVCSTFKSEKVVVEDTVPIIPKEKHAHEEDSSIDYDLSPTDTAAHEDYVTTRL

[6] = biological target: Short transient receptor potential channel 4 (Mus musculus) (UniProt Q9QUQ5); assay: inhibitors of mouse TRPC4 channel, confirmation, cell-based, second round, Fluo4, HEK293 TRPC4beta/mu-opioid, 1 µM (AID 2637;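 active = calcium signal ratio cut to more than 3 SD under the fully stimulated control mean yet still positive, in both repeats and the primary screen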;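 as to inhibition: percent of integrated ratio relative to wells lacking test compound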); details: Fluo4 calcium flux, DAMGO, at 1 µM; hits give high values
[7] = biological target: Short transient receptor potential channel 4 (Mus musculus) (UniProt Q9QUQ5); assay: TRPC4 positive allosteric modulators, dose response, cell-based, HEK293 TRPC4/mu-opioid, Fluo-4 calcium, EC20 DAMGO (AID 434941;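 active = earlier screen potentiator hit that boosts the TRPC4 ion channel at some dose, with a dose response; inactive = no potentiation, no dose response, or not a prior hit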;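 also: calcium entry triggered by an EC20 dose of DAMGO at the co-expressed mu-opioid receptor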)
[8] = biological target: Short transient receptor potential channel 4 (Mus musculus) (UniProt Q9QUQ5); assay: mouse TRPC4 channel inhibitors, dose response, cell-based, HEK293 TRPC4/mu-opioid, Fluo-4 calcium (AID 434942;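 active = primary screen inhibitor hit that blocks the TRPC4 channel at some tested dose, yielding a dose curve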)
[9] = biological target: Short transient receptor potential channel 6 (Mus musculus) (UniProt Q61143); assay: inhibition of mouse TRPC6 channel, confirmation, selectivity assay for TRPC4 inhibitor project, cell-based, HEK293, membrane potential dye, duplicate (AID 434948;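 active = active in primary screen and both duplicates, each dropping signal beyond three positive-control SD with fluorescence still positive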); details: HEK293 TRPC6, membrane potential dye fluorescence, at 10 µM, stimulated with maximal-effect acetylcholine; hits give high values
Short transient receptor potential channel 6 (Mus musculus), sequence (Q61143 whole entry, looked up): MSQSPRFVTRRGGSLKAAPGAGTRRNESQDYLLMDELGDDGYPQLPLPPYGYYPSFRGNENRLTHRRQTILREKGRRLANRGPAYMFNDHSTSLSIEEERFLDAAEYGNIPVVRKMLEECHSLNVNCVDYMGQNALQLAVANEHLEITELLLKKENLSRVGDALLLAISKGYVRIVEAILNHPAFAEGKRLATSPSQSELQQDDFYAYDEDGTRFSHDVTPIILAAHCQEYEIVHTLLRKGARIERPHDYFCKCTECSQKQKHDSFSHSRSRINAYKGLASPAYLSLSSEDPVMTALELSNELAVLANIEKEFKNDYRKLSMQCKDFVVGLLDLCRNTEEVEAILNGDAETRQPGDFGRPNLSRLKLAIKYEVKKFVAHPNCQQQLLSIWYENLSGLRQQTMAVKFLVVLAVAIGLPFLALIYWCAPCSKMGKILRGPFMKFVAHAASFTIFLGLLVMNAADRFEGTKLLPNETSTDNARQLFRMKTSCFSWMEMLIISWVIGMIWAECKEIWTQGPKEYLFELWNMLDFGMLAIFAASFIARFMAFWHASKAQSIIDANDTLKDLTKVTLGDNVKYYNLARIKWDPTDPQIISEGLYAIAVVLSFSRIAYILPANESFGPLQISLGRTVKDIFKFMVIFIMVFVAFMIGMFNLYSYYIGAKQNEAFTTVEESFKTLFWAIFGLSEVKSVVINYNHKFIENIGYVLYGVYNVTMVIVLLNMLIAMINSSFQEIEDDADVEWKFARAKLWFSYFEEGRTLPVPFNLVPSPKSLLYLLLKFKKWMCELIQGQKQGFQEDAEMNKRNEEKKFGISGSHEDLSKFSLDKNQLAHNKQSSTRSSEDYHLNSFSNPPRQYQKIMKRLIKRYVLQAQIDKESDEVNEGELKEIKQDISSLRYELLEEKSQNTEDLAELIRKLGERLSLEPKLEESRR

[10] = biological target: Short transient receptor potential channel 6 (Mus musculus) (UniProt Q61143); assay: activation of mouse TRPC6 channel, confirmation, selectivity assay for TRPC4 activator project, cell-based, HEK293, membrane potential dye, duplicate (AID 434950;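 active = membrane potential signal rise above negative control mean plus 3 SD in both duplicates, also active in the earlier TRPC4 screen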;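 as to activation: 0% = buffer only wells and 100% = acetylcholine maximal-effect wells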); details: HEK293 TRPC6, membrane potential fluorescence, at 10 µM; hits give high values
[11] = biological target: Short transient receptor potential channel 6 (Mus musculus) (UniProt Q61143); assay: TRPC6 potentiation by TRPC4 potentiator hits, confirmation, selectivity assay for TRPC4 potentiator project, HEK293 cells, membrane potential dye, duplicate (AID 434952;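 active = compound raising the membrane signal above positive-control mean plus 3 SD in both repeats, and a primary screen hit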); details: HEK293 TRPC6, membrane potential dye fluorescence, at 10 µM, maximal acetylcholine added after compound; hits give high values
[12] = biological target: Short transient receptor potential channel 4 (Mus musculus) (UniProt Q9QUQ5); assay: calcium flux activators in TRPC4/5HT1a cells, counter-screen for TRPC4 activator project, cell-based, second counter screen, HEK293 TRPC4/5HT1a, Fluo-4 (AID 434977;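 active = calcium signal rise above buffer-control mean plus 5 SD in both duplicates, and also a hit in the primary screen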;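 as to activation: plate controls were assay buffer for no effect and maximal serotonin response for full effect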); details: Fluo-4 calcium flux, at 10 µM; hits give high values
[13] = calcium flux inhibitors in TRPC4/5HT1a cells, confirmation, counter-screen for TRPC4 inhibitor project, cell-based, second counter screen, HEK293 TRPC4/5HT1a, Fluo-4 (AID 434978;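 active = primary screen active whose calcium signal fell more than 3 SD beyond the full-serotonin control mean in both duplicate plates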;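 as to outcome: serotonin given first at submaximal then at maximal dose after compound preincubation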); details: Fluo-4 calcium flux, at 10 µM, serotonin added to trigger calcium flux; hits give high values
[14] = test system: TRPC4 (mouse), co-expressed with 5HT1a in HEK293; assay: calcium flux potentiators in TRPC4/5HT1a cells, confirmation, counter-screen for TRPC4 potentiator project, cell-based, second counter screen, HEK293 TRPC4/5HT1a, Fluo-4 (AID 434979;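 active = signal rise over 3 SD above mean of control wells given weak agonist, in both repeats and first screen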); details: Fluo-4 calcium flux, at 10 µM, serotonin added at its EC20 dose; hits give high values
[15] = calcium flux activation in mu-opioid HEK293 cells, confirmation, counter-screen for TRPC4 activator project, cell-based, HEK293 mu-opioid receptor line (AID 449723); details: Fluo-4 calcium fluorescence, at 10 µM; hits give high values;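 also: counter screen cells carry the mu-opioid receptor alone and lack TRPC4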
[16] = calcium flux enhancement in mu-opioid HEK293 cells, confirmation, counter-screen for TRPC4 allosteric potentiator project, cell-based, HEK293 mu-opioid receptor line (AID 449724;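 active = calcium signal rise more than 3 SD above the low-dose agonist control mean, in both duplicate plates and the primary screen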); details: Fluo-4 calcium flux, at 10 µM, compound added before EC20 DAMGO stimulus; hits give high values
[17] = thallium flux activation in parental CHO cells, counter-screen for KCNQ1 potentiator project (AID 493006;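 active = duplicate-averaged activation above buffer control mean plus 5 SD of those controls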;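 as to activation: fluorescence ratio of max minus min over baseline after K+ and Tl+ depolarization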); details: parental CHO-K1 cells, FluxOR thallium flux, at 10 µM; hits give high values
[18] = biological target: Potassium voltage-gated channel subfamily KQT member 1 (Homo sapiens) (UniProt P51787); assay: KCNQ1 potassium channel potentiators, confirmation, FluxOR thallium flux, CHO cells, duplicates (AID 493007;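 active = potentiation averaged over duplicate wells exceeding buffer-only control mean by more than 3 SD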;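 also: 0% = buffer-only wells and 100% = R-L3 activator control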); details: KCNQ1 cell line, FluxOR thallium flux fluorescence, at 10 µM; hits give high values, % of reference activator effect, buffer zero
Potassium voltage-gated channel subfamily KQT member 1 (Homo sapiens), sequence (P51787 whole entry, looked up): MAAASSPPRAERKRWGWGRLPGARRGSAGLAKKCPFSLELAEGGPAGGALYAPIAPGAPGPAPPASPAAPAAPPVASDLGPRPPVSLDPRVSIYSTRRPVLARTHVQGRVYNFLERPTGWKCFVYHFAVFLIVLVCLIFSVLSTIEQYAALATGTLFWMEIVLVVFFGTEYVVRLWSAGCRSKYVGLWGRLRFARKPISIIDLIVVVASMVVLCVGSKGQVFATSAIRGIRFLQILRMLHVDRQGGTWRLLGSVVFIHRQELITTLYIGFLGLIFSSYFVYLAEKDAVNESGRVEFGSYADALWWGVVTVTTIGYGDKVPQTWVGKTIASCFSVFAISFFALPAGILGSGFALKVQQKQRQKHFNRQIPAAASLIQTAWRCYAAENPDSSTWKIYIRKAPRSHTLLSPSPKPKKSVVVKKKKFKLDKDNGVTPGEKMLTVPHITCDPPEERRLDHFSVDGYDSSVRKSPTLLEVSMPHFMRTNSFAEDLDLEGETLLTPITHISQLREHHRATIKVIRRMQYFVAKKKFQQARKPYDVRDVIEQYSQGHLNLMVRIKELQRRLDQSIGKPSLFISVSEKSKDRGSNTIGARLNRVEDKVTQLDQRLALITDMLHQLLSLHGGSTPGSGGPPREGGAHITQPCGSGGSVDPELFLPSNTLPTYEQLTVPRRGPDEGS

[19] = biological target: Potassium voltage-gated channel subfamily KQT member 2 (Rattus norvegicus) (UniProt O88943); assay: rat KCNQ2 channel potentiation, selectivity assay for KCNQ1 potentiator project, KCNQ2-CHO-K1 cells (AID 493009;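 active = mean duplicate potentiation above the buffer control mean plus 5 SD of buffer wells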;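 also: assay conditions were tuned for KCNQ1 rather than KCNQ2 modulators; signal is max minus min fluorescence divided by baseline after thallium stimulus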); details: FluxOR thallium flux fluorescence, at 10 µM; hits give high values, scaled: buffer 0, activator control 100
Potassium voltage-gated channel subfamily KQT member 2 (Rattus norvegicus), sequence (O88943 whole entry, looked up): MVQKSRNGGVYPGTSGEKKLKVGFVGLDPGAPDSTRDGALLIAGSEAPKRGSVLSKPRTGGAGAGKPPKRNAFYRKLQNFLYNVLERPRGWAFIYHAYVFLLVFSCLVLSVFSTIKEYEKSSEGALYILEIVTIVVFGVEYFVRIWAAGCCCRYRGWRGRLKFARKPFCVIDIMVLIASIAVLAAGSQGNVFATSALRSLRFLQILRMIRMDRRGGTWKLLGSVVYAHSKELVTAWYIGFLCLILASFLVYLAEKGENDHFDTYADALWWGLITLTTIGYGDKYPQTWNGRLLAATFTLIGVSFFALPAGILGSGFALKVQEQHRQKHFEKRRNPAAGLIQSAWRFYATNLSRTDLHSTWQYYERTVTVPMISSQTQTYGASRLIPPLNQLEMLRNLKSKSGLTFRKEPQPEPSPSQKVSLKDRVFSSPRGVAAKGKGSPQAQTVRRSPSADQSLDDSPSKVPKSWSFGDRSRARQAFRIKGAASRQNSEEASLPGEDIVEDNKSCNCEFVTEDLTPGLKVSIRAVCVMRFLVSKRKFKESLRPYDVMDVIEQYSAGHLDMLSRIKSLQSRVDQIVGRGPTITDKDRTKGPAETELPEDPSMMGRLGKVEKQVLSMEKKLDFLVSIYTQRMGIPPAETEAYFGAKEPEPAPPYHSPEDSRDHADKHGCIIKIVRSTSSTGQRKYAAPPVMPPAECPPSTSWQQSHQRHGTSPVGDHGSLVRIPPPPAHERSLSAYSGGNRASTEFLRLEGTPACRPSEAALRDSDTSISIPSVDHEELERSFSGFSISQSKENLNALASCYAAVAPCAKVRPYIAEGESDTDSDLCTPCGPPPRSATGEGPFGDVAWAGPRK

[20] = biological target: Potassium voltage-gated channel subfamily KQT member 1 (Homo sapiens) (UniProt P51787); assay: KCNQ1 channel current potentiators, confirmation, orthogonal assay for KCNQ1 potentiator project, IonWorks patch clamp, KCNQ1-CHO cells (AID 493184;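 active = current rise at least 3 SD above the untreated control mean in each of two repeat wells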); details: automated patch clamp current, at 10 µM; hits give high values

Cc1cccc(C(=O)NC(=S)NNC(=O)c2ccccc2Cl)c1
inactive: outcome [2] | outcome [3] | outcome [4] | outcome [5] | outcome [6] | outcome [7] | outcome [8] | outcome [9] | outcome [11] | outcome [13] | outcome [14] | outcome [16] | outcome [17] | outcome [20]
active: activation [1] 201% | activation [10] 34% | activation [12] 138% | activation [15] 85.8% | potentiation [18] 50.5% | potentiation [19] 158%

CC1CC(C)(C)N(C(=O)CN2C(=O)c3ccccc3C2=O)c2ccccc21 (centres undefined)
active: activation [1] 149% | inhibition [5] 73% | activation [10] 51.5% | activation [12] 23.1% | activation [15] 62.6%
inactive: outcome [2] | outcome [3] | outcome [4] | outcome [6] | outcome [7] | outcome [9] | outcome [11] | outcome [13] | outcome [14] | outcome [16]

COC(=O)C1=NN(C(=O)c2ccc(C)cc2)C(O)(c2ccc(Cl)cc2)C1 (centres undefined)
inactive: outcome [2] | outcome [3] | outcome [4] | outcome [5] | outcome [6] | outcome [7] | outcome [8] | outcome [9] | outcome [11] | outcome [13] | outcome [14] | outcome [16] | outcome [20]
active: activation [1] 160% | activation [10] 315% | activation [12] 96.9% | activation [15] 67.6% | activation [17] 602% | potentiation [18] 280%

CCCc1ccc(OCC(=O)NNC(=S)NC(=O)c2ccco2)cc1
inactive: outcome [1] | outcome [2] | outcome [3] | outcome [4] | outcome [5] | outcome [6] | outcome [7] | outcome [8] | outcome [9] | outcome [10] | outcome [11] | outcome [13] | outcome [14] | outcome [15] | outcome [16] | outcome [20]
active: activation [12] 46.5% | activation [17] 164% | potentiation [18] 79.5% | potentiation [19] 216%

O=C(N/N=C/c1cccnc1)c1ccccc1OCc1ccc(Cl)cc1
inactive: outcome [1] | outcome [2] | outcome [3] | outcome [4] | outcome [7] | outcome [9] | outcome [10] | outcome [11] | outcome [12] | outcome [14] | outcome [15] | outcome [16]
active: inhibition [5] 98% | inhibition [6] 48% | inhibition [13] 42.7%

CCCOc1ccc(C(=O)NC(=S)NNC(=O)c2c(-c3ccccc3)noc2C)cc1
active: activation [1] 107% | activation [12] 92.6% | activation [15] 39.4% | potentiation [18] 28.5%
inactive: outcome [2] | outcome [3] | outcome [4] | outcome [5] | outcome [6] | outcome [7] | outcome [8] | outcome [9] | outcome [10] | outcome [11] | outcome [13] | outcome [14] | outcome [16] | outcome [17] | outcome [19] | outcome [20]

CCNC(=S)N1CCC(C(O)(c2ccccc2)c2ccccc2)CC1
active: activation [1] 117% | inhibition [5] 96% | activation [10] 41.5%
inactive: outcome [2] | outcome [3] | outcome [4] | outcome [6] | outcome [7] | outcome [9] | outcome [11] | outcome [12] | outcome [13] | outcome [14] | outcome [15] | outcome [16]

From PubChem BioAssay
